HGIII-sPLA2 inh: Inhibits HGIII-sPLA2 liposome hydrolysis, primary screen; inhibition, % at 12.2 µM; Q9NZ20; QFRET BODIPY PC-A2 liposome hydrolysis, fluorescence; hit rate 0.56% among 370,000;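 active means inhibition above mean plus 3 SD of compounds lying within the high and low control bounds, cut at about 19% in these data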;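 further: 0% = median of test compound wells and 100% = no enzyme DMSO wells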
Target sequence (Q9NZ20 whole entry, looked up): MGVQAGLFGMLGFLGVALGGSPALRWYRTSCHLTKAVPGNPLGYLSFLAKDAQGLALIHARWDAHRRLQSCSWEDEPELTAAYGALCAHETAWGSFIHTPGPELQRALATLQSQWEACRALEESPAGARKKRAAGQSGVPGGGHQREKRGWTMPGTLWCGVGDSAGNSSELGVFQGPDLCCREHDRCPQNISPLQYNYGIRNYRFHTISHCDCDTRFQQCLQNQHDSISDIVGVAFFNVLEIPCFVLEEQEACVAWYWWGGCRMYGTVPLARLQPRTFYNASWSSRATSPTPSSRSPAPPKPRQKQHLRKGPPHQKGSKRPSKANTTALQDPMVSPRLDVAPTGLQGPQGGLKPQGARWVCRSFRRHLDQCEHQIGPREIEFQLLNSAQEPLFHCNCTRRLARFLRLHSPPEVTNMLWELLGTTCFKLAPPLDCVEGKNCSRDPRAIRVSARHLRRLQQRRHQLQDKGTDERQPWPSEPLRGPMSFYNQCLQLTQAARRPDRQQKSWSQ
GRIN3A LBD mod: modulators (binders) of human NR3A ligand-binding domain | NR3A LBD differential scanning fluorimetry, Tm shift; 0% = protein alone, 100% = glycine-bound protein | Tm shift relative to glycine control, % at 25 µM | hit rate 2.5% among 340,000;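 active means melting temperature shift of at least 10% of the positive control shift, at one fixed dose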
UBC13 inh: blocks human UBC13 polyubiquitin chain formation; P61088; TR-FRET; inhibition, % at 20 µM; hit rate 0.47% among 330,000; in the data active means inhibition above about 45%, passing the limit was not always enough
Target sequence (P61088 whole entry, looked up): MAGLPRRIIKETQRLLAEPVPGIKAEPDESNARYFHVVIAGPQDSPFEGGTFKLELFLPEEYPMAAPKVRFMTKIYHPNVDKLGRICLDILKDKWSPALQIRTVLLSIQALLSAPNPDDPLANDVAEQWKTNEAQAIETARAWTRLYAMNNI
SUMO HTRF inh: blocks human SUMOylation mediated by UBC9; HTRF SUMOylation assay, SAE1/SAE2 + UBC9, in vitro; inhibition, % at 35 µM; hit rate 0.36% among 290,000; P63279; in the data active means inhibition above about 50%, passing the limit was not always enough
The depositor's hits bear a star; / = no result given. Rows were chosen to be rich in hits. Some 3.3% of all compounds tested hit in one or more screens of this group.

SMILES	HGIII-sPLA2 inh	GRIN3A LBD mod	UBC13 inh	SUMO HTRF inh
CCCCNC(=O)C[C@@H]1C(=O)N2CCCC3=C2[C@@]1(C(=O)OCC)CCC3	6.0	/	/	/
O=C(Nc1ccc2nc(-c3ccc(Br)o3)[nH]c2c1)c1ccco1	8.6	10.0*	-17.0	4.9
COc1ccccc1NS(=O)(=O)c1cc([N+](=O)[O-])ccc1N/N=C/c1c(C)[nH]c2ccccc12	-5.6	29.3*	-162.0	21.4
CCOc1ccc(-n2c(SCC(=O)Nc3ccc(Br)cc3)nc3n[nH]c(C)c3c2=N)cc1	1.4	18.6*	8.2	48.1
O=c1[nH]c(/C(Cl)=C/c2cc(Cl)ccc2O)nc2cc(Cl)ccc12	-9.3	38.9*	-0.7	-3.4
C[C@@H]1CCCCO[C@@H](CN(C)Cc2ccccc2)[C@@H](C)CN([C@H](C)CO)C(=O)c2cc(NC(=O)Nc3cccc4ccccc34)ccc2O1	-15.1	/	/	/
CC(C)CN1C(=O)[C@]2(CC(=O)N(C)C2c2ccccc2)c2cc(-n3cc(CCCC#N)nn3)ccc21 (some centres not stated)	7.6	/	/	/
CC(C)(C)C(=O)NC(=S)NNC(=O)c1ccc(Cl)cc1Cl	42.0*	-2.5	-25.5	-74.8
O=C(Nc1ccc(C(=O)N2CCCCC2)cc1)Nc1cccc(Cl)c1	-7.2	13.4*	10.2	12.3
CN(CCOC(=O)CC1C=CCC1)C1CN(Cc2cn(Cc3ccccc3Cl)nn2)S(=O)(=O)C1 (configuration not stated)	-5.7	/	/	/
CC1CCN(C(=O)C2CCCN(C(=O)c3ccc4c(c3)NC(=O)CS4)C2)CC1 (configuration not stated)	-1.0	/	/	/
COc1ccccc1CNC(=O)COc1cccnc1[N+](=O)[O-]	6.2	2.9	-6.1	2.2
O=C(COC(=O)c1cc(NS(=O)(=O)c2cccs2)ccc1O)Nc1cc(Cl)ccc1Cl	10.6	30.2*	-4.9	68.6*
Cc1occc1C(=O)Nc1ccc2ccccc2c1	-5.0	24.4*	5.5	10.2
O=C(Nc1ccc2nc(-c3ccc(Br)o3)[nH]c2c1)c1cccs1	-7.2	21.4*	-16.3	15.5
Cc1ccc(OCc2nnc(N)s2)cc1	-4.2	-2.3	2.7	-0.7
Cc1ccc2sc(N(CCCN(C)C)C(=O)c3ccc(S(=O)(=O)N(C)Cc4ccccc4)cc3)nc2c1C	-20.6	2.3	38.9	/
CCOC(=O)CNC(=O)c1sc(NC(=O)/C=C/c2ccccc2)nc1C	-0.2	-0.7	30.1	11.3
CCOC(=O)c1sc(NC(=O)/C=C/c2ccccc2)nc1C	-1.6	10.2*	6.7	43.1
CCOc1cc(/C=N/NC(N)=O)ccc1OCC(=O)Nc1ccc(C)c(C)c1	-8.7	-2.3	1.1	20.3
CCn1c(Cc2cccs2)nnc1SCC(=O)Nc1ccc(OCc2ccccc2)cc1	-37.6	/	/	/
O=C(N/N=C/c1ccccn1)c1cc(-c2cccc3ccccc23)n[nH]1	1.9	-13.8	-10.4	-36.6
CCn1c2ccccc2c2cc(NC(=O)COC(=O)c3ccc(O)cc3)ccc21	-49.1	14.8*	1.5	/
CS(=O)(=O)c1ccc2nc(NC(=O)c3ccc(NS(=O)(=O)c4cccc([N+](=O)[O-])c4)cc3)sc2c1	-3.5	15.9*	-7.5	-4.4
C=CCCC(=O)Nc1nc(C)c(-c2csc(Nc3cc(Cl)ccc3OC)n2)s1	0.9	3.0	-18.8	21.6
SMILES	HGIII-sPLA2 inh	GRIN3A LBD mod	UBC13 inh	SUMO HTRF inh
CNCC(=O)Nc1c(C)n[nH]c1C	-4.9	13.7*	3.5	4.0
Cc1c(C(=O)Nc2ccc3c(c2)OCO3)sc2nc(-c3ccccc3)cn12	4.4	26.5*	4.9	-11.3
Cc1cccc(NC(=O)Nc2ccccc2C(=O)N2CCCC2)c1	-3.7	/	/	/
O=c1[nH]c(CSc2nc3ccccc3s2)nc2ccccc12	-36.4	1.1	0.3	9.4
COC(=O)c1ccc(CN2CC3CC(c4ccccc4)N4CCCC34C2=O)cc1 (configuration not stated)	-2.0	/	/	/
COc1cc(/C=N/NC(=O)c2ccc(O)cc2)ccc1OCC(=O)Nc1cccc([N+](=O)[O-])c1	-6.8	0.5	13.1	21.3
CCc1ccc(S(=O)(=O)/N=C2/C=C(Sc3ncn[nH]3)C(=O)c3ccccc32)cc1	/	-12.0	/	92.1*
O=C(O)/C=C/C(=O)Nc1cccc(C(F)(F)F)c1	10.1	-0.1	3.4	5.7
COc1ccc(C(=O)N2CCCC(Nc3ccc(F)cc3)C2)c(OC)c1 (configuration not stated)	5.3	13.1*	0.3	8.8
COc1ccc(C(=O)/C=C2\C(=O)Nc3ccc(Br)cc32)cc1	16.0	-6.3	/	/
O=C(Nc1c(-c2ccc(F)c(F)c2)nc2ncccn12)C1CC1	2.0	/	/	/
CCOC(=O)c1snc(-c2ccc(F)cc2)c1N	4.7	14.2*	-3.5	15.6
O=C(Nc1nc(-c2ccc(Cl)s2)cs1)c1ccccc1	0.7	15.1*	-8.3	-7.3
CC(=O)Nc1ccc2nc(-c3ccc(Br)o3)[nH]c2c1	-3.6	8.0	4.1	33.9
CCc1ccc(OCC(=O)NNC(=S)NC(=O)C2CC2)c(Br)c1	10.6	-13.2	72.5*	-62.1
COc1ccccc1NS(=O)(=O)c1cc(N)ccc1N1CCCCC1	-22.0	32.8*	6.1	2.1
O=C(Nc1ccc(Cl)c(Cl)c1)Nc1ccccc1NS(=O)(=O)c1cccs1	-13.6	34.2*	1.5	-13.4
CCOC(=O)c1ccc(NC(=S)NCCc2ccccc2F)cc1	-31.0	10.6*	-4.8	-4.2
Cc1ccc(Nc2nc(Cl)c(C=O)s2)cc1Cl	-12.4	21.3*	-6.0	9.2
Nc1ccc2c(c1)C(=O)c1ccc(Br)cc1-2	17.4	25.7*	/	/
Cc1cccc(C(=O)N2CCC(C)(C(=O)NS(=O)(=O)C3CC3)C2)c1C (configuration not stated)	1.7	/	/	/
O=C(NNC(=O)c1cccc2ccccc12)c1ccc(Cl)cc1Cl	-18.2	23.4*	/	/
CCC(C)CNC(=O)c1cn(C(C)c2ccccc2)nn1 (configuration not stated)	6.5	/	/	/
CCCn1c(NC(=O)c2ccc(C)cc2)nc2ccccc21	7.8	-1.9	14.0	28.1
C/C(=N\NC(=O)c1cccc(S(=O)(=O)Nc2cccc(Cl)c2)c1)c1cccs1	-5.4	14.1*	-3.2	-0.6
SMILES	HGIII-sPLA2 inh	GRIN3A LBD mod	UBC13 inh	SUMO HTRF inh
COc1ccc(-n2c(SCC(=O)Nc3ccc(Cl)cc3)nc(O)c(Cc3ccccc3)c2=O)cc1	-19.6	10.3*	-7.9	-6.5
COc1cc(OC)cc(C(C)c2ccc(C)cc2)c1 (configuration not stated)	5.1	/	/	/
Clc1cccc(-c2nc3nc4ccccc4nc3n2Cc2ccccc2)c1	2.9	11.6*	27.4	-12.0
CCN1CCN(CCC(=O)Nc2ccc(Br)cc2)CC1	1.3	10.3*	0.6	1.2
Nc1ccc2nc3c(=O)n(CCc4ccccc4)c(=O)[nH]c3nc2c1	-92.2	-2.3	-240.7	68.4*
Cc1ccc(/C=N/NC(=O)c2nnn(-c3nonc3N)c2CNc2ccccc2)cc1	-1.2	34.6*	-6.7	32.6
CCOc1cc(C=C2C(=O)c3ccccc3C2=O)ccc1OCC(=O)Nc1ccc(C)cc1	-10.2	13.7*	-18.8	8.9
Cc1cccc(CNC(=O)NC2CCCCN(Cc3cccc(Cl)c3)C2=O)c1 (configuration not stated)	6.0	/	/	/
O=C(O)CSc1nnc(-c2ccc(S(=O)(=O)N3CCCC3)cc2)n1Cc1ccco1	1.4	1.7	-5.9	-2.0
Cc1ccccc1OCc1nc2ccccc2c(=O)n1/N=C/c1cn[nH]c1-c1ccc(Br)cc1	-2.0	25.7*	-15.0	6.8

Screens as filed in PubChem BioAssay.
